Laboratory results taken from PubChem BioAssay (Tox21).
Records with an inconclusive call do not appear. Activity calls are given as the source filed them. Unless noted, calls follow the shape of the dose curve; as a rule, active = well fitted curve in the direction sought with a large enough effect in the repeat runs; inconclusive = weak or mixed curves; inactive = no such curve, though single readings can be large; an effect the other way counts as inactive or inconclusive.

Key:
[1] = qHTS assay for small molecule agonists of the p53 signaling pathway (AID 651631; calls by dose curve; also: nearly all actives have a fitted effect of over 15% in size)
How it was run: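 HCT-116 p53RE-bla reporter line, 16 h compound treatment at 37 °C, then fluorescence after 2 h with B/G FRET substrate.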

[2] = qHTS assay for small molecules that induce genotoxicity in human embryonic kidney cells expressing luciferase-tagged ATAD5 (AID 651632); also: nearly all actives have a fitted effect of over 15% in size
How it was run: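 Test compounds were delivered by pin tool onto HEK293T reporter cells (2,000/well) expressing ATAD5 fused to luciferase. After 16 hr at 37C, 5% CO2, Amplite was added for 30 min at room temperature and luminescence was measured.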

[3] = qHTS assay for small molecule agonists of the p53 signaling pathway - cell viability (AID 651633; calls by dose curve;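 also: p53RE-bla HCT reporter cells with a stable beta-lactamase p53 reporter; series mostly up to about 83 µM; nearly all actives have a fitted effect of over 30% in size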)
How it was run: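 p53RE-bla cells, seeded at 4,000 per well and rested 5 h at 37 C/5% CO2, received compounds in DMSO for 16 h at 37 C. CellTiter-Glo was then added, and luminescence was read after 30 min at room temperature to gauge cytotoxicity.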

[4] = qHTS assay for small molecules that induce genotoxicity in human embryonic kidney cells expressing luciferase-tagged ATAD5 - cell viability (AID 651634; calls by dose curve; also: nearly all actives have a fitted effect of over 25% in size)
How it was run: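 Quantitative high-throughput format. HEK293T cells expressing ATAD5 fused to luciferase were plated at 2,000 cells/well and treated 15.5 hr with compound versus DMSO. Viability was determined by fluorescent live-cell protease substrate, 30 min at 37C.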

[5] = qHTS assay for small molecule disruptors of the mitochondrial membrane potential - cell viability (AID 720634; calls by dose curve;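 also: human HepG2 liver cancer cells; series mostly up to about 83 µM; nearly all actives have a fitted effect of over 20% in size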)
How it was run: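 Same-well counter-screen: following the MMP dye addition, CellTiter-Glo was added to 1 hr compound-treated HepG2 cells and luminescence read after 30 min at room temperature.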

[6] = qHTS assay for small molecule disruptors of the mitochondrial membrane potential (AID 720635); also: potency is read from the fitted curve at half-maximal effect
How it was run: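 HepG2 cells (2,000/well) attached overnight at 37C, then took compound for 1 hr at 37C, 5% CO2. Mito-MPS dye was added for 30 min; fluorescence was read at 490/535 nm (monomers) and 540/590 nm (aggregates).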

[7] = qHTS assay to test for compound auto fluorescence at 590 nm (red) in HepG2 cells (AID 720674)
How it was run: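 Compound auto-fluorescence is scored relative to Rose Bengal sodium, measured at 540/590 nm in live HepG2 cultures after 1 hr compound contact (37 C, 5% CO2).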

[8] = qHTS assay to test for compound auto fluorescence at 535 nm (green) in HepG2 cells (AID 720675)
[9] = qHTS assay to test for compound auto fluorescence at 460 nm (blue) in HEK293 cells (AID 720678)
How it was run: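 Triamterene serves as the blue fluorophore standard. Compound signal at 405/460 nm is read in HEK293 wells (2,000 cells, 10% dialyzed FBS) after overnight treatment at 37C.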

[10] = qHTS assay to test for compound auto fluorescence at 590 nm (red) in HEK293 cells (AID 720679)
How it was run: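 We plated HEK293 cells in 10% dialyzed FBS medium, let them adhere for 4-5 hr, then added 23 nL compound. Overnight at 37C and 5% CO2 preceded fluorescence measurement at 540/590nm.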

[11] = qHTS assay to test for compound auto fluorescence at 535 nm (green) in HEK293 cells (AID 720680)
[12] = qHTS assay to test for compound auto fluorescence at 460 nm (blue) in HEK293 cell free culture (AID 720681)
How it was run: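 Test compounds were pinned into cell-free culture medium (DMEM with 10% FBS) and fluorescence was read directly at Ex/Em 405/460 nm. Signals were expressed as fluorescence equivalents of triamterene, with DMSO vehicle as control.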

[13] = qHTS assay to test for compound auto fluorescence at 535 nm (green) in HEK293 cell free culture (AID 720682)
How it was run: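 Steps: dispense DMEM/10% FBS into empty wells; pin in compound or DMSO; measure fluorescence at 485/535 nm. Values are fluorescein equivalents.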

[14] = qHTS assay to test for compound auto fluorescence at 590 nm (red) in HEK293 cell free culture (AID 720683)
How it was run: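 Tox21 10K library compounds were pinned into cell-free DMEM with 10% FBS and fluorescence was read at excitation 540 nm. Activity is expressed as Rose Bengal sodium equivalency.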

[15] = qHTS assay to test for compound auto fluorescence at 460 nm (blue) in HepG2 cell free culture (AID 720685)
How it was run: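 Cell-free plates of MEM plus 10% FBS received 23 nL compound or DMSO vehicle; blue-channel (405/460 nm) intensity scored against triamterene as reference fluorophore.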

[16] = qHTS assay to test for compound auto fluorescence at 535 nm (green) in HepG2 cell free culture (AID 720686)
[17] = qHTS assay to test for compound auto fluorescence at 460 nm (blue) in HepG2 cells (AID 720687)
How it was run: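 Cells (2,000/well in MEM with 10% FBS) attached overnight at 37 C, then were exposed to compound or DMSO for 1 hr at 37 C, 5% CO2. Fluorescence read at Ex/Em 405/460 nm, expressed as triamterene-equivalent signal.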

[18] = target: Glucocorticoid receptor (Homo sapiens) (UniProt P04150); assay: qHTS assay to identify small molecule agonists of the glucocorticoid receptor (GR) signaling pathway (AID 720691; active = well fitted activation curve with a large enough effect in the signal ratio in the repeat runs, not every such curve was filed as active; the % refers to the signal ratio)
How it was run: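 A HeLa cervical cancer line expressing GR and a glucocorticoid response element-driven beta-lactamase gene is treated with compounds for 18 h; LiveBLAzer B/G FRET substrate is then applied and fluorescence read.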

[19] = target: Glucocorticoid receptor (Homo sapiens) (UniProt P04150); assay: qHTS assay to identify small molecule antagonists of the glucocorticoid receptor (GR) signaling pathway (AID 720692; active = well fitted inhibition curve with a large enough effect in the signal ratio in the repeat runs, not every such curve was filed as active; the % refers to the signal ratio)
How it was run: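 GRE-bla HeLa line, dex-stimulated (5 nM final). Compound exposure 18 h, 37 C. Beta-lactamase FRET read after 2 h RT substrate.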

[20] = qHTS assay to test for compound auto fluorescence at 590 nm (red) in HepG2 cell free culture (AID 720684)
How it was run: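 Ex 540 / Em 590 nm read of compound in cell-free MEM (10% FBS). Rose Bengal sodium reference.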

Measured: Potency

Sequence of Glucocorticoid receptor (Homo sapiens) (P04150 whole entry, looked up): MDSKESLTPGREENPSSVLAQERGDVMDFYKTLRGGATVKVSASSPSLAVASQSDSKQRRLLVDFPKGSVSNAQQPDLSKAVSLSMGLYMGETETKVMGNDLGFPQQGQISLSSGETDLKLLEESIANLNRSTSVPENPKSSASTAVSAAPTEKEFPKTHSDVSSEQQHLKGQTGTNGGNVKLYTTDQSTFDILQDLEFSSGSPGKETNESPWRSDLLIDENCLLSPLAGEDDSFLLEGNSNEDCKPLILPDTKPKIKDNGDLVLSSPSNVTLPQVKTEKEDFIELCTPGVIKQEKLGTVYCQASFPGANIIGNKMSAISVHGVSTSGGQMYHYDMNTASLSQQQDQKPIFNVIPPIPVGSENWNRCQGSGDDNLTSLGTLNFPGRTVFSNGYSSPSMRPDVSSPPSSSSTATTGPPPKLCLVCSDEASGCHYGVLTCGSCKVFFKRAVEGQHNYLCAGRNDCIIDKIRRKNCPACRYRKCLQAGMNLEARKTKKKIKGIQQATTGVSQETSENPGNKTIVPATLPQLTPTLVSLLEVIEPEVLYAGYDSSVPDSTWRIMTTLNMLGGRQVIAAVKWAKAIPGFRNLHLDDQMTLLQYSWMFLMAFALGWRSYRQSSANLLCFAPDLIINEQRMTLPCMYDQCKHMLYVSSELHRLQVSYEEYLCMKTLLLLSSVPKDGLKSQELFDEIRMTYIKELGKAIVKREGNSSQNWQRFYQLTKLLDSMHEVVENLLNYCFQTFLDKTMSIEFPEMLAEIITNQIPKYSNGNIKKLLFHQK

CCC(C)Cl (stereo not drawn)
not listed: [20]
inactive: all other assays above

CCCC(C)(COC(N)=O)COC(=O)NC(C)C (stereo not drawn)
not listed: [12] | [18] | [19]
inactive: all other assays above

CNC(=O)Oc1cccc(N=CN(C)C)c1
not listed: [18] | [19] | [20]
inactive: all other assays above

CC(C)(C#N)C(C)(C)C#N
not listed: [18] | [19]
inactive: all other assays above

CCC[N+](CCC)(CCC)CCC
not listed: [18] | [19]
inactive: all other assays above

Nc1cc(Cl)cc(C(=O)O)c1Cl
not listed: [18] | [19]
inactive: all other assays above

CC(C)CCON=O
inactive: all assays above

CCOc1cccc(C2(N3CCN(c4ccccc4)CC3)CCC(C)CC2)c1 (stereo not drawn)
inactive: all assays above

CCCCC1C(=O)NC(=O)N(C2CCCCC2)C1=O (stereo not drawn)
inactive: all assays above

Clc1ccc2ccccc2c1
inactive: all assays above

O=C(NCNC(=O)NC1C(=O)NC(=O)N1CO)NC1C(=O)NC(=O)N1CO (stereo not drawn)
not listed: [19] | [20]
inactive: all other assays above

CC(C)(C)NCC(O)c1cc(Cl)c(N)c(C(F)(F)F)c1 (stereo not drawn)
inactive: all assays above

COC1CC(=C(c2cccs2)c2cccs2)C[N+](C)(C)C1 (stereo not drawn)
inactive: all assays above

C=C(Cl)Cl
inactive: all assays above

CN1CC[C@]23c4c5ccc(O)c4O[C@H]2[C@@H](O)CC[C@H]3[C@H]1C5
inactive: all assays above

C[N+]1(CCF)[C@@H]2CC[C@H]1CC(OC(=O)C(O)(c1ccccc1)c1ccccc1)C2 (stereo partly drawn)
not listed: [20]
inactive: all other assays above

CCCCCCCCCCCCCCCl
not listed: [19]
inactive: all other assays above

CCCC1CCCCN1 (stereo not drawn)
not listed: [18] | [19] | [20]
inactive: all other assays above

CC(Oc1cccc(Cl)c1)C(=O)O (stereo not drawn)
inactive: all assays above

N#CC1(N=NC2(C#N)CCCCC2)CCCCC1
inactive: all assays above

CCCCC(CC)CO[N+](=O)[O-] (stereo not drawn)
inactive: all assays above

CN[C@@H](C)[C@H](O)c1ccccc1
inactive: all assays above

C1CCNCC1
not listed: [18] | [19] | [20]
inactive: all other assays above

CCOC(=O)C1OC1(C)c1ccccc1 (stereo not drawn)
not listed: [19]
inactive: all other assays above

Oc1cccc(Cl)c1
active: [6] 53.8 µM
not listed: [19] | [20]
inactive: all other assays above

CC(C)OC(=O)Cc1ccccc1
inactive: all assays above

O=S(=O)(Cl)Cl
not listed: [19]
inactive: all other assays above

C=CCc1ccc(OC(=O)Cc2ccccc2)c(OC)c1
inactive: all assays above

O=C(O)c1cc(Cl)ccc1Cl
not listed: [19]
inactive: all other assays above

N#CC(C#N)=Cc1ccc(O)c(O)c1
active: [6] 11.9 µM
not listed: [18] | [19]
inactive: all other assays above

CCCCOC(=O)CCC(=O)OCCCC
not listed: [18] | [19]
inactive: all other assays above
